{"source": "PubChem BioAssay (NCI)", "key": {"[1]": {"experiment": "NCI Yeast Anticancer Drug Screen. Data for the rad50EPP+ strain (AID 151)", "conditions": "S. cerevisiae rad50 mutant strain, stronger effect = higher value", "summary_of_the_method": "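rad50EPP+ yeast treated with test compounds. Readout: growth vs vehicle control.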"}, "[2]": {"experiment": "NCI Yeast Anticancer Drug Screen. Data for the rad50 strain (AID 155);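 note: 0% = growth of vehicle-only cultures of the same strain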", "conditions": "S. cerevisiae rad50 strain growth inhibition, stronger effect = higher value", "summary_of_the_method": "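Vehicle-treated cultures provide the reference for the growth inhibition reported for compound-exposed, repair-deficient yeast.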"}, "[3]": {"experiment": "NCI Yeast Anticancer Drug Screen. Data for the mec2-1 strain (AID 157)", "conditions": "S. cerevisiae mec2-1 strain, stronger effect = higher value", "summary_of_the_method": "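Growth inhibition is read against vehicle-treated controls after compound exposure of the mec2-1 yeast strain, which is defective in DNA damage repair or cell cycle control.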"}, "[4]": {"experiment": "NCI Yeast Anticancer Drug Screen. Data for the rad14 strain (AID 159)", "conditions": "S. cerevisiae rad14 strain growth inhibition, stronger effect = higher value", "summary_of_the_method": "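Inhibition of growth is reported for a repair-deficient yeast mutant following compound treatment, calculated relative to cultures that received vehicle.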"}, "[5]": {"experiment": "NCI Yeast Anticancer Drug Screen. Data for the sgs1 mgt1 strain (AID 161)", "conditions": "S. cerevisiae sgs1 mgt1 strain, stronger effect = higher value", "summary_of_the_method": "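Growth of a repair-deficient yeast mutant was monitored after compound treatment and expressed as inhibition relative to vehicle-treated cultures.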"}, "[6]": {"experiment": "NCI Yeast Anticancer Drug Screen. Data for the CLN2oe strain (AID 163)", "conditions": "S. cerevisiae CLN2oe strain, stronger effect = higher value", "summary_of_the_method": "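Compound-treated yeast; growth vs vehicle ctrl = % inhibition. Genetically altered strain (cell-cycle control).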"}, "[7]": {"experiment": "NCI Yeast Anticancer Drug Screen. Data for the cln2 rad14 strain (AID 165)", "conditions": "S. cerevisiae cln2 rad14 strain, stronger effect = higher value", "summary_of_the_method": "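Growth inhibition, relative to vehicle-treated controls, is the read-out. The test organism is a yeast strain with defined genetic alterations, cln2 rad14.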"}, "[8]": {"experiment": "NCI Yeast Anticancer Drug Screen. Data for the bub3 strain (AID 167)", "conditions": "S. cerevisiae bub3 mutant strain, stronger effect = higher value", "summary_of_the_method": "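Mutant yeast screening strain plus compound; vehicle-treated cultures serve as the 0% inhibition reference.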"}, "[9]": {"experiment": "NCI Yeast Anticancer Drug Screen. Data for the wt2 strain (AID 169)", "conditions": "S. cerevisiae wt2 strain growth inhibition, stronger effect = higher value", "summary_of_the_method": "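Compound exposure of yeast; growth compared with vehicle controls; inhibition reported.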"}, "[10]": {"experiment": "NCI Yeast Anticancer Drug Screen. Data for the mlh1 strain (AID 171)", "conditions": "S. cerevisiae mlh1 strain growth inhibition, stronger effect = higher value", "summary_of_the_method": "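Compounds are applied to a genetically altered yeast strain, and its growth is compared with that of vehicle-treated cultures to give percent inhibition.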"}, "[11]": {"experiment": "NCI Yeast Anticancer Drug Screen. Data for the sgs1 strain (AID 173)", "conditions": "S. cerevisiae sgs1 mutant, stronger effect = higher value", "summary_of_the_method": "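Compounds applied to genetically altered yeast; growth compared with vehicle-treated cultures to give % inhibition.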"}, "[12]": {"experiment": "NCI Yeast Anticancer Drug Screen. Data for the mlh1 rad18 strain (AID 175)", "conditions": "S. cerevisiae mlh1 rad18 strain growth inhibition, stronger effect = higher value", "summary_of_the_method": "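Cells of a genetically altered yeast strain, deficient in DNA damage repair, were treated with compound. Their growth was then compared with that of vehicle-treated cultures to give inhibition.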"}, "[13]": {"experiment": "NCI Yeast Anticancer Drug Screen. Data for the rad18 strain (AID 177)", "conditions": "S. cerevisiae rad18 mutant growth inhibition, stronger effect = higher value", "summary_of_the_method": "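Compounds are applied to a repair-deficient yeast strain, and growth is compared with that of vehicle-treated cultures to give percent inhibition.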"}, "[14]": {"conditions": "at 5.0 µM (retest, dose inferred, filed as 0.5)"}, "[15]": {"conditions": "at 50.0 µM (retest, dose inferred, filed as 5.0)"}}, "note": "This is part of a sample that, as a whole, favours compounds with a hit. Of some 79,000 tested, about 15% had one in any assay. A number with no mark means an inactive call. Activity calls are given as the source filed them. Cut-off read from the data, not from the text of the source: active = growth inhibition above about 70%; inactive = the rest."}
{"smiles": "[N-]=[N+]=NC1CC(n2ccc(=O)[nH]c2=O)OC1COC(c1ccccc1)(c1ccccc1)c1ccccc1", "note": "(stereo not drawn)", "values": [{"measurement": "growth inhibition", "setting": "[1]; at 1.2 µM", "value": 1, "unit": "%"}, {"measurement": "growth inhibition", "setting": "[1]; at 3.7 µM", "value": 0, "unit": "%"}, {"measurement": "growth inhibition", "setting": "[1]; at 11.0 µM", "value": 0, "unit": "%"}, {"measurement": "growth inhibition", "setting": "[1]; at 33.0 µM", "value": -2, "unit": "%"}, {"measurement": "growth inhibition", "setting": "[1]; at 100.0 µM", "value": -7, "unit": "%"}, {"measurement": "growth inhibition", "setting": "[2]; at 1.2 µM", "value": 1, "unit": "%"}, {"measurement": "growth inhibition", "setting": "[2]; at 3.7 µM", "value": 3, "unit": "%"}, {"measurement": "growth inhibition", "setting": "[2]; [14]", "value": "76% (active)"}, {"measurement": "growth inhibition", "setting": "[2]; at 11.0 µM", "value": 48, "unit": "%"}, {"measurement": "growth inhibition", "setting": "[2]; at 33.0 µM", "value": "93% (active)"}, {"measurement": "growth inhibition", "setting": "[2]; [15]", "value": "82% (active)"}, {"measurement": "growth inhibition", "setting": "[2]; at 50.0 µM", "value": 41.8, "unit": "%"}, {"measurement": "growth inhibition", "setting": "[2]; at 100.0 µM", "value": "83% (active)"}, {"measurement": "growth inhibition", "setting": "[3]; at 1.2 µM", "value": -3, "unit": "%"}, {"measurement": "growth inhibition", "setting": "[3]; at 3.7 µM", "value": -1, "unit": "%"}, {"measurement": "growth inhibition", "setting": "[3]; [14]", "value": 18, "unit": "%"}, {"measurement": "growth inhibition", "setting": "[3]; at 11.0 µM", "value": 27, "unit": "%"}, {"measurement": "growth inhibition", "setting": "[3]; at 33.0 µM", "value": "86% (active)"}, {"measurement": "growth inhibition", "setting": "[3]; [15]", "value": "79% (active)"}, {"measurement": "growth inhibition", "setting": "[3]; at 50.0 µM", "value": "89.7% (active)"}, {"measurement": "growth inhibition", "setting": "[3]; at 100.0 µM", "value": "85% (active)"}, {"measurement": "growth inhibition", "setting": "[4]; at 1.2 µM", "value": 2, "unit": "%"}, {"measurement": "growth inhibition", "setting": "[4]; at 3.7 µM", "value": 5, "unit": "%"}, {"measurement": "growth inhibition", "setting": "[4]; at 11.0 µM", "value": 18, "unit": "%"}, {"measurement": "growth inhibition", "setting": "[4]; at 33.0 µM", "value": "77% (active)"}, {"measurement": "growth inhibition", "setting": "[4]; at 100.0 µM", "value": "81% (active)"}, {"measurement": "growth inhibition", "setting": "[5]; [14]", "value": 15, "unit": "%"}, {"measurement": "growth inhibition", "setting": "[5]; [15]", "value": "80% (active)"}, {"measurement": "growth inhibition", "setting": "[5]; at 50.0 µM", "value": 50.5, "unit": "%"}, {"measurement": "growth inhibition", "setting": "[6]; at 1.2 µM", "value": -4, "unit": "%"}, {"measurement": "growth inhibition", "setting": "[6]; at 3.7 µM", "value": -4, "unit": "%"}, {"measurement": "growth inhibition", "setting": "[6]; at 11.0 µM", "value": 26, "unit": "%"}, {"measurement": "growth inhibition", "setting": "[6]; at 33.0 µM", "value": "89% (active)"}, {"measurement": "growth inhibition", "setting": "[6]; at 100.0 µM", "value": "80% (active)"}, {"measurement": "growth inhibition", "setting": "[7]; [14]", "value": 33, "unit": "%"}, {"measurement": "growth inhibition", "setting": "[7]; [15]", "value": "81% (active)"}, {"measurement": "growth inhibition", "setting": "[7]; at 50.0 µM", "value": "88.9% (active)"}, {"measurement": "growth inhibition", "setting": "[8]; at 1.2 µM", "value": 0, "unit": "%"}, {"measurement": "growth inhibition", "setting": "[8]; at 3.7 µM", "value": -2, "unit": "%"}, {"measurement": "growth inhibition", "setting": "[8]; [14]", "value": 8, "unit": "%"}, {"measurement": "growth inhibition", "setting": "[8]; at 11.0 µM", "value": 15, "unit": "%"}, {"measurement": "growth inhibition", "setting": "[8]; at 33.0 µM", "value": "85% (active)"}, {"measurement": "growth inhibition", "setting": "[8]; [15]", "value": "76% (active)"}, {"measurement": "growth inhibition", "setting": "[8]; at 50.0 µM", "value": "89.8% (active)"}, {"measurement": "growth inhibition", "setting": "[8]; at 100.0 µM", "value": "83% (active)"}, {"measurement": "growth inhibition", "setting": "[9]; at 1.2 µM", "value": 0, "unit": "%"}, {"measurement": "growth inhibition", "setting": "[9]; at 3.7 µM", "value": -1, "unit": "%"}, {"measurement": "growth inhibition", "setting": "[9]; at 11.0 µM", "value": 23, "unit": "%"}, {"measurement": "growth inhibition", "setting": "[9]; at 33.0 µM", "value": "81% (active)"}, {"measurement": "growth inhibition", "setting": "[9]; at 100.0 µM", "value": "80% (active)"}, {"measurement": "growth inhibition", "setting": "[10]; at 1.2 µM", "value": 0, "unit": "%"}, {"measurement": "growth inhibition", "setting": "[10]; at 3.7 µM", "value": 2, "unit": "%"}, {"measurement": "growth inhibition", "setting": "[10]; at 11.0 µM", "value": 25, "unit": "%"}, {"measurement": "growth inhibition", "setting": "[10]; at 33.0 µM", "value": "71% (active)"}, {"measurement": "growth inhibition", "setting": "[10]; at 100.0 µM", "value": "77% (active)"}, {"measurement": "growth inhibition", "setting": "[11]; at 1.2 µM", "value": 0, "unit": "%"}, {"measurement": "growth inhibition", "setting": "[11]; at 3.7 µM", "value": 2, "unit": "%"}, {"measurement": "growth inhibition", "setting": "[11]; at 11.0 µM", "value": 17, "unit": "%"}, {"measurement": "growth inhibition", "setting": "[11]; at 33.0 µM", "value": "84% (active)"}, {"measurement": "growth inhibition", "setting": "[11]; at 100.0 µM", "value": "86% (active)"}, {"measurement": "growth inhibition", "setting": "[12]; [14]", "value": "74% (active)"}, {"measurement": "growth inhibition", "setting": "[12]; [15]", "value": "86% (active)"}, {"measurement": "growth inhibition", "setting": "[12]; at 50.0 µM", "value": 50.6, "unit": "%"}, {"measurement": "growth inhibition", "setting": "[13]; at 1.2 µM", "value": 3, "unit": "%"}, {"measurement": "growth inhibition", "setting": "[13]; at 3.7 µM", "value": 13, "unit": "%"}, {"measurement": "growth inhibition", "setting": "[13]; at 11.0 µM", "value": 52, "unit": "%"}, {"measurement": "growth inhibition", "setting": "[13]; at 33.0 µM", "value": "94% (active)"}, {"measurement": "growth inhibition", "setting": "[13]; at 100.0 µM", "value": "87% (active)"}]}
